Our source for the outcome, Potency and activity change, negative = inhibition values is PubChem BioAssay (NCATS).

SMILES strings stand for the structures. Several values for one entry are separate records, joined by “and”; a condition that tells them apart may be missing. Equal entries are not always repeated. Records with an inconclusive call do not appear. Where a call stands in place of a potency, no number is given. A number with no mark means an inactive call. Activity calls are given as the source filed them. Calls follow the shape of the dose curve; as a rule, active = well fitted curve in the direction sought with a large enough effect; inconclusive = small, poorly fitted or top-dose-only effect, or another doubt; inactive = no such curve, though single readings can be large; an effect the other way counts as inactive or inconclusive.

For test [1], the target named is Lysine-specific demethylase 5B (Homo sapiens) (UniProt Q9UGL1). Briefly: Optimization screen for KDM5B Histone Demethylases FDH coupled qHTS against the LOPAC library (AID 1347166). Conditions: KDM5B demethylation, FDH-coupled NADH fluorescence (FDH is formaldehyde dehydrogenase); series mostly up to 57.5 µM. In outline:
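KDM5BDeltaAP (200nM final) preincubated 10 min with compound, then 12.5uM H3K4Me3, 25uM a-ketoglutarate, ascorbate, Fe(II), NAD+ and FDH added; 50mM HEPES pH 7.5, 0.01% Tween-20. NADH fluorescence (340/450 nm) change over 30 min, room temperature.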
In general terms: In qHTS, concentration-response curves come from the screen itself.

Test [2] is described as follows: Vero cells viability qHTS for Zika virus inhibitors (AID 1347167). The following applies: cytotoxicity counter-screen (Zika); series mostly up to 45.9 µM. In outline:
(§1)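 Cells seeded at 2.5 x 10^5 cells/mL in DMEM with 4% FBS and attached overnight at 37 degrees C, then exposed to compound for 24 to 48 hours. Viability read as ATP content by CellTiter Glo luminescence.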

A short description of test [3]: HepG2 cells viability qHTS for Zika virus inhibitors (AID 1347168). Conditions: Zika counter-screen; series mostly up to 45.9 µM. Summed up: as §1
Test [4] in a line: Tertiary RLuc qRT-PCR qHTS assay for Zika virus inhibitors (AID 1347169). Also: top concentration of the series differs between compounds; nearly all actives have a fitted effect of over 55% in size. Conditions: infected Vero cells, reporter luminescence, 48-72 h; series mostly up to 45.9 µM. In outline:
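Inhibition of ZIKV-RLuc replication in Vero cells, read as Renilla luminescence 1-1.5 hrs after live-cell substrate addition, following 48-72 hrs infection at MOI 1-2 in presence of compound.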

The nature of test [5]: OV-KATE Cancer Cell Toxicity qHTS against the NCATS CANVASS Library (AID 1347345). The following applies: OV-KATE cells viability, CellTiter-Glo luminescence, 72 h; series mostly up to 38.3 µM. Summed up:
(§2)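 Bortezomib titration and single-dose wells served as plate controls. Test compounds, 11 points, acted on 1000 cells/well for 72 h at 37 degrees C; CellTiter-Glo luminescence quantified remaining viable cells.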

Test [6] is described as follows: HPAF-II Cancer Cell Toxicity qHTS against the NCATS CANVASS Library (AID 1347346). Also: potency is read from the fitted curve at half-maximal effect; nearly all actives have a fitted effect of over 55% in size. Conditions: HPAF-II viability, CellTiter-Glo ATP luminescence, 72 h. In outline: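 Cytotoxicity in HPAF-II pancreatic cancer cells: 72 h treatment across 11 concentrations, ATP-based CellTiter-Glo luminescence endpoint.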
Test [7] in a line: UWB1.289 Cancer Cell Toxicity qHTS against the NCATS CANVASS Library (AID 1347347). Also: nearly all actives have a fitted effect of over 60% in size. Conditions: UWB1.289 viability, CellTiter-Glo luminescence, 72 h; series mostly up to 38.3 µM. In outline: as §2
Test [8] is described as follows: OV-SAHO Cancer Cell Toxicity qHTS against the NCATS CANVASS Library (AID 1347348). Also: nearly all actives have a fitted effect of over 55% in size. Conditions: OV-SAHO viability, CellTiter-Glo luminescence, 72 h; series mostly up to 38.3 µM. Summed up: as §2
A short description of test [9]: SW1088 Cancer Cell Toxicity qHTS against the NCATS CANVASS Library (AID 1347350). Also: nearly all actives have a fitted effect of over 75% in size. The following applies: SW1088 viability, CellTiter-Glo luminescence, 72 h; at 38.3 µM (top of the series). Summed up:
as §2

The nature of test [10]: U-118MG Cancer Cell Toxicity qHTS against the NCATS CANVASS Library (AID 1347351). The following applies: U-118MG viability, CellTiter-Glo luminescence, 72 h; series mostly up to 38.3 µM. In outline: as §2

Chain of Lysine-specific demethylase 5B (Homo sapiens) (Q9UGL1 whole entry, looked up): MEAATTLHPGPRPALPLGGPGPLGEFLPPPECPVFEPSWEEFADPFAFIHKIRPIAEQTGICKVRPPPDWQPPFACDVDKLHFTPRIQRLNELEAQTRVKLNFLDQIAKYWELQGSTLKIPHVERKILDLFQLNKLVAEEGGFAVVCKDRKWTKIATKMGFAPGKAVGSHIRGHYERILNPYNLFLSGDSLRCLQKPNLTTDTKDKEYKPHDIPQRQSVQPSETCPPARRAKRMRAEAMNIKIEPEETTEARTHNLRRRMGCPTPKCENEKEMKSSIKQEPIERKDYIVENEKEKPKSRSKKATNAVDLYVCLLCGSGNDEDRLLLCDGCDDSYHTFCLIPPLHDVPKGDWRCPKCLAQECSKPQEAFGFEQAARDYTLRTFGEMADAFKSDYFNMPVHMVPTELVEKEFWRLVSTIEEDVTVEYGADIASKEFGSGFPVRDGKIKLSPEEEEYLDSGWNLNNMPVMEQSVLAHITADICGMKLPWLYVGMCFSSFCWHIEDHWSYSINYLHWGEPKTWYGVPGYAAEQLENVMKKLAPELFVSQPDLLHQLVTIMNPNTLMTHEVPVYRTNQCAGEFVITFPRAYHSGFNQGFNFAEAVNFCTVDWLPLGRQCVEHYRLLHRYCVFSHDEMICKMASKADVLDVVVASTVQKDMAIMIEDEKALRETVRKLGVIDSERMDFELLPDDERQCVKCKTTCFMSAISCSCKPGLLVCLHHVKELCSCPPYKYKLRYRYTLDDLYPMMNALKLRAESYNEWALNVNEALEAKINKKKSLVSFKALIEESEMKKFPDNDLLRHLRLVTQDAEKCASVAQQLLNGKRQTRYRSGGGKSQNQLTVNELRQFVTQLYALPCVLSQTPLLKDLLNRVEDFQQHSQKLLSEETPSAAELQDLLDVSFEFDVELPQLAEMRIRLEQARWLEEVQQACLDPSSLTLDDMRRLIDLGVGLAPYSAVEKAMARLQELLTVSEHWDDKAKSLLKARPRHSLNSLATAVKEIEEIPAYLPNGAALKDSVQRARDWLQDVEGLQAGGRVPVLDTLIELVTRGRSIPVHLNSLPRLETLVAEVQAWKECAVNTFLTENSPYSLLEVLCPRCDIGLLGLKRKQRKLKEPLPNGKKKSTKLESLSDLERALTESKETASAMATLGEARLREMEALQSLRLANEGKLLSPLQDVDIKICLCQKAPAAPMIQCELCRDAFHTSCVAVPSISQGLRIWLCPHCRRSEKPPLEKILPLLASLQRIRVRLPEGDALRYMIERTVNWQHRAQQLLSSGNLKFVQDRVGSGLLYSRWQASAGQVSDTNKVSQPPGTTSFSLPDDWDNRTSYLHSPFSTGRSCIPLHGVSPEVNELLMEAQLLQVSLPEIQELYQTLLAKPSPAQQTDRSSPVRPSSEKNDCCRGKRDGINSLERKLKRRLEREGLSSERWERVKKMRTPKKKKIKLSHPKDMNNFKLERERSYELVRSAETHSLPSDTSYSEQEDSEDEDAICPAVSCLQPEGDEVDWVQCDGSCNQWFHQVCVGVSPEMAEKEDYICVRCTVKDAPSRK

In the case of `Nc1nnc(-c2cccc(Cl)c2Cl)c(N)n1`, the outcome in [1] was inactive.

In the case of `COc1cc2nc(N3CCN(C(=O)c4ccco4)CC3)nc(N)c2cc1OC`, in test [2], the Potency entry was “inactive”. In addition, in test [3], the outcome was inactive.

Regarding `O=C1c2c(O)ccc(O)c2C(=O)c2c(NCCNCCO)ccc(NCCNCCO)c21`, in test [1], the result was inactive.

As to `C[C@H]1c2cccc(O)c2C(O)=C2C(=O)[C@]3(O)C(O)=C(C(N)=O)C(=O)[C@@H](N(C)C)[C@@H]3[C@@H](O)[C@@H]21`, in test [2], the Potency entry was “inactive”. Besides, in test [3], the compound was called inactive.

As to `Cc1cn([C@H]2C=C[C@@H](CO)O2)c(=O)[nH]c1=O`, the compound was classed as inactive in [1].

Regarding `CN(Cc1cnc2nc(N)nc(N)c2n1)c1ccc(C(=O)N[C@@H](CCC(=O)O)C(=O)O)cc1`, the Potency result in test [2] and in test [4] was “inactive” in each case. Further, the compound was classed as inactive in test [3].

For the compound `O=c1c(O)c(-c2ccc(O)c(O)c2)oc2cc(O)cc(O)c12`, in [1], the compound was called inactive. Moreover, in test [4], the activity change, negative = inhibition was 52.3% [at 5.25 µM] and 65.1% [at 0.997 µM].

Turning to `COc1ccc2[nH]cc(CCNC(C)=O)c2c1`, the call in test [5], in [7], in test [8], in test [9] and in [10] was inactive. The Potency in test [6] was 5.95 µM (active).

For the compound `NC(=O)OCC(COC(N)=O)c1ccccc1`, in [1], the outcome was inactive.

As to `Cc1ccc(C(=O)Nc2ccc(S(=O)(=O)O)c3cc(S(=O)(=O)O)cc(S(=O)(=O)O)c23)cc1NC(=O)c1cccc(NC(=O)Nc2cccc(C(=O)Nc3cc(C(=O)Nc4ccc(S(=O)(=O)O)c5cc(S(=O)(=O)O)cc(S(=O)(=O)O)c45)ccc3C)c2)c1`, the Potency result in test [4] is “inactive”.

On to `CC(C(=O)O)c1cccc(C(=O)c2ccccc2)c1` (centres undefined), for which the outcome in test [1] was inactive.

Consider `Cc1ccccc1N1C(=O)c2cc(S(N)(=O)=O)c(Cl)cc2NC1C` (centres undefined), for which the Potency result in test [2] and in [4] was “inactive” throughout. For the same compound, the outcome in test [3] was inactive.
